14 molecules from PubChem BioAssay AID2726 (Broad Institute, 2010) can be followed below.

Molecules are shown by their SMILES. Some of the results follow. A number with no mark means an inactive call.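 Rule for the calls: active = every replicate shows growth inhibition above 50%; inconclusive = at least half, but not all, replicates pass that cutoff; inactive = fewer than half of replicates pass it.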

The nature of this experiment: Vibrio harveyi growth inhibition, confirmation, counter-screen for AI-2 quorum sensing project, JMH597 strain, OD600 absorbance (AID 2726). Particulars: 9 h, at 7.5 µM, hits give high values, lacks LuxN and CqsS sensors. On the technique in general: Counterscreens check selectivity or assay interference.
For `CN(Cc1cnccn1)C(=O)c1cc(COc2cccc(C(F)(F)F)c2)on1`, the growth inhibition was 4.24%.
For `O=C(Cn1cnc2ccccc2c1=O)Nc1cccc(S(=O)(=O)N2CCCCC2)c1`, the growth inhibition was 22.5%.
To `Cc1cc(CN(C)C(=O)c2cc(COc3ccc(C)c(C)c3)on2)n[nH]1` belongs 25.5%; to `O=C(/C=C/c1ccc2c(c1)OCO2)NCc1ccc(F)cc1`, 4.99%.
Consider `Cc1ccsc1C(=O)OCC(=O)c1cc2ccccc2o1`, for which the growth inhibition is 32.2%.
On to `O=C(Nc1ccc(F)c(Cl)c1)C1CCN(S(=O)(=O)c2cccnc2)CC1`, for which the growth inhibition is -9.31%.
Then `CC(C)(C)c1ccc(OC2=CS(=O)(=O)c3ccccc32)cc1`, with 31.5%.
For the molecule `O=C1COc2ccc(S(=O)(=O)Nc3ccc(OC(F)(F)F)cc3)cc2N1`, the growth inhibition is 41.4%.
Regarding `Cc1ccc(NS(=O)(=O)c2ccc3c(c2)NC(=O)CO3)cc1`, the growth inhibition was -1.97%.
To `Cc1cccc(CSc2ccc(-c3cccs3)nn2)c1` belongs 18.7%.
Consider `CC(=O)c1cccc(OCc2cc(C(=O)NC(C)Cc3cccnc3)no2)c1` (centres undefined), for which the growth inhibition was 1.63%.
Then `Cc1ccccc1C(=O)Nc1ccc(N2CCCCCC2)cc1`, with 25.5%.
To `CCOc1ccc(/C=N/NC(N)=S)cc1` belongs 8.81%; to `S=C(NCc1ccc(Cl)cc1)NC1CCCCC1`, 11.3%.
